# Rows were chosen to be rich in hits. Some 0.44% of all compounds tested hit in one or more screens of this group.
# Giardia kill: Giardia lamblia killing; Giardia lamblia trophozoite viability; 340,000 tested, 0.15% active; AID 540267; activity change, % at 7.66 µM, hits read low; in the data active = activity change below about -80%; inconclusive = between about -30% and that limit;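 note: parasites exposed to compound for two days anaerobically before the ATP read; % is set by controls: 0 for no effect and ±100 for the full control effect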
#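 Viability, read as ATP luminescence: trophozoites at 100 cells/well, compound added, 48 hrs anaerobic at 37 deg C, then 15-30 min room-temperature development before reading.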
# p53 reactivation: restores transcriptional activity of mutant p53 | H1299 p53-A138V BP100-luciferase reporter, luminescence, 24 h | 320,000 tested, 0.063% active | Potency, µM (top dose mostly 92.2 µM), inactives show at the top dose activity change, positive = activation, actives largely listed as activators; note: potency is the fitted concentration of half-maximal effect; % of control where 0% means no effect; nearly all actives have a fitted effect of over 45% in size
#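 p53-null H1299 cells stably carrying temperature-sensitive p53-A138V and a BP100-luciferase reporter were pinned with compounds (4-point, 1:5 series) and held 24 hrs at 37 deg C. Luminescence was read 10 min after detection reagent.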
# Epigenetic reg: derepresses silenced GFP reporter in murine cells; murine LDR cells, GFP reporter derepression, 30 h; Potency, µM (titrated, usually from 53.9 µM), inactives show at the highest dose GFP activation, most hits filed as activators; 280,000 tested, 0.2% active; note: potency is the fitted concentration of half-maximal effect; % of control where 0% means no effect; nearly all actives have a fitted effect of over 60% in size
#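 GFP-positive cell count by laser-scanning cytometry (objects 20–120 um) after 30 h, 37 C compound exposure of murine LDR cells; reporter is CMV-GFP integrated at a silenced locus, inducible by HDAC or DNMT inhibitors.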
# PI4K2A inh: blocks human PI4K2A kinase activity; Q9BTU6; purified PI4K2A, ADP-Glo luminescence, 1 h; active compounds read low; activity change, negative = inhibition, % at 76.9 µM; 420,000 tested, 0.13% active; AID 1346378; in the data active = activity change below about -50%; inconclusive = mostly about -30% to -49%;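 note: -100% = wells without enzyme as full effect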
#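 In this quantitative HTS, ADP production by PI4K2A was quantified luminescently after 1 h at ambient temperature; 100 microM adenosine served as plate-quality control.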
# Pin1 inhibitor: inhibitors of human Pin1; Pin1 FP peptide displacement, HiFluor488, 10 min; Potency, µM (highest dose often 115 µM), inactives show at the top dose activity, negative = inhibition, usual class: inhibitors; 390,000 tested, 0.009% active; AID 504891; active = well fitted inhibition curve with a large enough effect in the polarisation, with a control signal flat, not every such curve was filed as active; inconclusive = small, poorly fitted or top-dose-only effect, or effect the other way, or a change in a side signal; inactive = no such curve, though single readings can be large or run the other way; the % refers to the polarisation; note: potency is the fitted concentration of half-maximal effect; % is set by controls: 0 for no effect and ±100 for the full control effect
# Target sequence (Q13526 whole entry, looked up): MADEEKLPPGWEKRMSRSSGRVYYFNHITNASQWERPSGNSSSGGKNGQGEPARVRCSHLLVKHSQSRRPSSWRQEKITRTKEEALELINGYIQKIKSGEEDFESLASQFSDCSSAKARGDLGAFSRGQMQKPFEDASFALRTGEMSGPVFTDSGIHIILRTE
# B2AR arrestin: agonists driving beta-arrestin recruitment to human beta2-adrenergic receptor. P07550. beta-arrestin recruitment to beta2AR, cell-based reporter. Potency, µM (series often up to 46.1 µM), inactives show at the top dose activation, hits mostly activators. 330,000 tested, 0.02% active. AID 492947;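 note: potency is the fitted concentration of half-maximal effect; 0% = DMSO controls and full agonism = EC100 isoproterenol or metaproterenol; nearly all actives have a fitted effect of over 65% in size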
# Target sequence (P07550 whole entry, looked up): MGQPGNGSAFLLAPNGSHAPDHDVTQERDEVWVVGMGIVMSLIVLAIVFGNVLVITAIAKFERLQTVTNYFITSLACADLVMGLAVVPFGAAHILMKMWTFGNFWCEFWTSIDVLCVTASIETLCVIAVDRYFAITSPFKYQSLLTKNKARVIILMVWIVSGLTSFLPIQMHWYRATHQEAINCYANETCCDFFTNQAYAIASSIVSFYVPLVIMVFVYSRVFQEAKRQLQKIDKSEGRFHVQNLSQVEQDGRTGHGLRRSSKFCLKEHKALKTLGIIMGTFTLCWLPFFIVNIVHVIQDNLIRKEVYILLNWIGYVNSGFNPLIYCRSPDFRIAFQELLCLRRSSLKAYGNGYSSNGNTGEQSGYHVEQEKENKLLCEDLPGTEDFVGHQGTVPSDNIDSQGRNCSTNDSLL
# Active calls of the source: *; ? = inconclusive; / = no result shown; [ ] = remark or other dose. Unless noted, calls come from the whole dose curve; as a rule, active = well fitted curve in the direction sought with a large enough effect; inconclusive = small, poorly fitted or top-dose-only effect, or another doubt; inactive = no such curve, though single readings can be large; an effect the other way counts as inactive or inconclusive.
SMILES,Giardia kill,p53 reactivation,Epigenetic reg,PI4K2A inh,Pin1 inhibitor,B2AR arrestin
O=[S+]([O-])(c1ccc2ncsc2c1)N1CCN([S+](=O)([O-])c2c(F)cccc2F)CC1,/,/,/,/,1%,/
O=C1Cc2cc(S(=O)(=O)N3CCN(c4cccc(C(F)(F)F)c4)CC3)ccc2N1,/,/,/,/,23%[230 µM],/
Nc1c(C(=O)Nc2ccccc2F)sc2nc(Cc3ccccc3)cc(C(F)(F)F)c12,0,1%,13µM*,5,?,0%
COC(=O)/C=C\C(=O)OC,/,/,/,-1,/,/
COc1ccccc1-c1cc(C(=O)Nc2cc(C)on2)no1,-8,?,-1%,-85*,-4%,0%
c1nc(NCc2ccoc2)c2cc(-c3ccc4c(c3)OCO4)ccc2n1,/,/,/,/,13%,/
CCCn1c(SCC(=O)NC2CC2)nnc1-c1cccs1,2,?,/,-2,-6%,0%
COc1ccc(NC(=O)c2cn3c4c(ccc(Cl)c4c2=O)OC(C)C3)cc1OC (stereo not drawn),/,/,18µM*,3,3%,/
Cc1nc(-c2ccc(C(=O)Nc3ccccc3F)cc2)cs1,?,-8%,-1%,-60*,-3%,0%
CC(C)C(=O)N1CCN(c2ccccc2NC(=O)c2ccc([N+](=O)[O-])o2)CC1,-89*,?,/,0,-9%,0%
CC12C(=O)N(c3nccs3)C(=O)C1(C)C1CCC2O1 (stereo not drawn),-6,/,/,-5,1%,/
Cc1ccc(C(=O)NCCSC(C)(C)C)cc1,8,21%,-6%,-59*,-1%,-1%
COc1ccc(OCc2cc(C3Nc4ccccc4C(=O)N3Cc3ccccc3)ccc2OC)cc1 (stereo not drawn),/,/,/,/,7%,/
Cc1ccc(-c2cc3nc(-c4ccccc4)cc(N)n3n2)cc1,-7,8%,-7%,-22,-5%,0%
CC(C)Oc1ccc(/C=N/NC(N)=S)cc1,-16,?,-1%,3,4%,16µM*
O=C(Nc1ncccn1)c1ccc([N+](=O)[O-])o1,-93*,-11%,0%,-2,4%,-1%
C[C@@]12C(=O)OC(=O)[C@]1(C)C1CCC2O1,-94*,16%,/,-4,-1%,0%
O=S(=O)(c1ccc2c(c1)OCCO2)N1CCN(S(=O)(=O)c2ccccc2OC(F)(F)F)CC1,/,/,/,/,16%,/
O=C(Nc1ccccc1F)c1ccc([N+](=O)[O-])s1,?,?,-1%,-1,-4%,0%
CC(=O)Nc1ccc(S(=O)(=O)Nc2ccc(C)c(C)c2)cc1,/,/,/,/,-2%,/
CC(C)OP(=O)(CP(=O)(OC(C)C)OC(C)C)OC(C)C,/,/,/,0,/,/
C/C(=N\NC(=O)c1csc(C)c1C)c1ccc(C)s1,0,?,-4%,-1,0%,0%
NC(=O)NS(=O)(=O)c1ccc(Cl)cc1,/,/,/,2,/,/
O=C1CCc2cc(S(=O)(=O)Nc3cccnc3)ccc2N1,/,/,/,/,-4%,/
c1ccc(-c2cnc(-c3cccnc3)o2)cc1,-23,25µM*,-1%,-7,-1%,-1%
SMILES,Giardia kill,p53 reactivation,Epigenetic reg,PI4K2A inh,Pin1 inhibitor,B2AR arrestin
CCCCCCC[C@@H](C/C=C/CCC(=O)N(C)C/C(=C/Cl)C/C(=C\C(=O)N1CC(OC)=CC1=O)OC)OC,?,32µM*,/,3,10%,?
CCN(CC)C(=O)CSc1nc(N)c(C#N)c(-c2cccs2)c1C#N,-11,-7%,-2%,-1,-1%,0%
C/C(=N/OC(=O)c1ccc(C)cc1)c1cccs1,-12,2%,-1%,-80*,-2%,1%
Cc1cc(OCCOCC[N+](C)(C)Cc2ccccc2)ccc1C(C)(C)CC(C)(C)C,/,/,/,-2,/,/
O=C1c2cccc3c(N4CCCCC4)ccc(c23)C(=O)N1CCO,-5,?,16%,-2,?,0%
CC(C)N1Cc2ccc(Nc3nn4c(=O)c5ccccc5nc4s3)cc2C1,/,/,/,/,-1%,/
CC(C)C(=O)N1CCN(c2ccccc2NC(=O)c2ccc(Br)o2)CC1,-6,-7%,/,-2,-2%,-1%
CNC(=O)c1ccc2nc(-c3ccco3)c(-c3ccco3)nc2c1,5,/,/,/,/,/
COC(=O)c1ccc(Cl)cc1NC(=O)N1CC=C(c2c[nH]c3ccccc23)CC1,/,/,28µM*,1,?,/
COc1ccc(-c2cc(C(=O)O)[nH]n2)cc1OC,-3,-1%,6%,-73*,-2%,-1%
CNC(=O)C1CCN(c2nc(-c3ccc(Br)cc3)cs2)CC1,/,/,/,/,-5%,/
CC(C)Cc1ccc(C(C)C(=O)OCc2ccccn2)cc1 (stereo not drawn),/,/,/,1,/,/
O=C1c2ccccc2C(=O)N1c1ncccc1O,/,/,/,/,-12%,/
Cc1cc2c(s1)c1cnn(Cc3c(Cl)cccc3Cl)c(=O)c1n2C,/,/,/,/,-2%,/
CN(C)c1nc(=NCc2ccco2)ss1,?,-12%,?,1,-3%,2.2µM*
O=C(Nc1noc2ccccc12)c1ccc(F)cc1,/,/,-2%,-56*,-5%,/
Nc1ccccc1OCCOc1ccccc1N,-12,?,/,9,5%,0%
CCN(CC)c1ccc2nc3ccccc3[n+](CC)c2c1,-19,-94%,/,-55*,-4%,0%
Cc1cc(O)c(C=O)c2c1C(=O)Oc1c(CO)c(O)c3c(c1O2)C(O)OC3=O (stereo not drawn),0,1%,-3%,-85*,3.2µM*,0%
Nc1c(C(=O)C2CC2)sc2nc(-c3cccs3)cc(C(F)(F)F)c12,-5,6%,3.5µM*,4,?,0%
O=C(Nc1ccc2oc(-c3ccccc3F)nc2c1)c1ccc([N+](=O)[O-])o1,-96*,3%,/,-1,14%,0%
CCN(CC)S(=O)(=O)c1cc([N+](=O)[O-])ccc1N=Nc1c(O)[nH]c2ccccc12,-2,2%,18µM*,4,25%,-2%
COc1c(C)c2c(c(O)c1C/C=C(\C)CCC(=O)OCCN1CCOCC1)C(=O)OC2,/,/,/,-1,/,/
Cc1c(C(=O)OCC2CCCO2)[nH]c2c1C(=O)CC(c1ccco1)C2 (stereo not drawn),-16,-1%,0%,-54*,?,0%
Cc1ccc2ccc(Cl)cc2n1,/,/,/,-3,/,/
CC/C(C)=N\N=C\c1c(O)n(CC)c2cc(C3=NNC(=O)CC3)ccc12,-8,-10%,0%,3,33%,0%
Cc1cc(/C=N/O)c(C)n1-c1ccccc1,-14,?,0%,-2,0%,-1%
COc1ccc(-c2[nH][nH]c(=O)c2NC(=O)c2ccccn2)cc1,/,/,/,-20,/,/

# Assay outcomes deposited in PubChem by National Center for Advancing Translational Sciences (NCATS).
